Columns and labels:
[1] = biological target: T1, Ephrin type-A receptor 3 (Homo sapiens) (UniProt P29320); conditions: at 10 µM
T1 sequence (whole entry): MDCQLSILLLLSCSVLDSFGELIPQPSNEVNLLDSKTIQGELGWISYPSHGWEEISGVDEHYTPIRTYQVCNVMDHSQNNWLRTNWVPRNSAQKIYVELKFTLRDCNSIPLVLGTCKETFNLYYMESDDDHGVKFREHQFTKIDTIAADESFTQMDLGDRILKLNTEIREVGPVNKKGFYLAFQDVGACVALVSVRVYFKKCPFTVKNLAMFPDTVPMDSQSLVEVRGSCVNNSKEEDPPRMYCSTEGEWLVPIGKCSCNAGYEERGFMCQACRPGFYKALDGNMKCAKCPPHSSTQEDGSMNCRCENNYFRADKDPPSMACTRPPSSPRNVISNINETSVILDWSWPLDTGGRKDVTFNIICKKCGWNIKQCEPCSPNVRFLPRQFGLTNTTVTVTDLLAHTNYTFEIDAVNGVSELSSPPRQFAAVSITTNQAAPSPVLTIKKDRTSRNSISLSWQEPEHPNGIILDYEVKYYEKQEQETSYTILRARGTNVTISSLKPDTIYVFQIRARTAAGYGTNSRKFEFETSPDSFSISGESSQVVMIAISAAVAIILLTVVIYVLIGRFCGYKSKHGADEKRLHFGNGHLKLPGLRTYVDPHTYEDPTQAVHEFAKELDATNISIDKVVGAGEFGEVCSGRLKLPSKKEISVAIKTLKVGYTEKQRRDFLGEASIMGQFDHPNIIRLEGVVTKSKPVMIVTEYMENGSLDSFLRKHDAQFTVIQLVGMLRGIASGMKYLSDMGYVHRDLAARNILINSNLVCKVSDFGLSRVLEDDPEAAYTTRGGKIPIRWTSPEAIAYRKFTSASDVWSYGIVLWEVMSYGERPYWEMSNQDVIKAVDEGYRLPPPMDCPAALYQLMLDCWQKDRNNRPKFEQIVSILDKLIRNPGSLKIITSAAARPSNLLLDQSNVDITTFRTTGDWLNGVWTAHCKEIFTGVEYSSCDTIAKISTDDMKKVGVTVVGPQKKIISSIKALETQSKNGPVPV

[2] = biological target: Ephrin type-A receptor 4 (Homo sapiens) (UniProt P54764); conditions: at 1 µM
Sequence of Ephrin type-A receptor 4 (Homo sapiens) (P54764 whole entry): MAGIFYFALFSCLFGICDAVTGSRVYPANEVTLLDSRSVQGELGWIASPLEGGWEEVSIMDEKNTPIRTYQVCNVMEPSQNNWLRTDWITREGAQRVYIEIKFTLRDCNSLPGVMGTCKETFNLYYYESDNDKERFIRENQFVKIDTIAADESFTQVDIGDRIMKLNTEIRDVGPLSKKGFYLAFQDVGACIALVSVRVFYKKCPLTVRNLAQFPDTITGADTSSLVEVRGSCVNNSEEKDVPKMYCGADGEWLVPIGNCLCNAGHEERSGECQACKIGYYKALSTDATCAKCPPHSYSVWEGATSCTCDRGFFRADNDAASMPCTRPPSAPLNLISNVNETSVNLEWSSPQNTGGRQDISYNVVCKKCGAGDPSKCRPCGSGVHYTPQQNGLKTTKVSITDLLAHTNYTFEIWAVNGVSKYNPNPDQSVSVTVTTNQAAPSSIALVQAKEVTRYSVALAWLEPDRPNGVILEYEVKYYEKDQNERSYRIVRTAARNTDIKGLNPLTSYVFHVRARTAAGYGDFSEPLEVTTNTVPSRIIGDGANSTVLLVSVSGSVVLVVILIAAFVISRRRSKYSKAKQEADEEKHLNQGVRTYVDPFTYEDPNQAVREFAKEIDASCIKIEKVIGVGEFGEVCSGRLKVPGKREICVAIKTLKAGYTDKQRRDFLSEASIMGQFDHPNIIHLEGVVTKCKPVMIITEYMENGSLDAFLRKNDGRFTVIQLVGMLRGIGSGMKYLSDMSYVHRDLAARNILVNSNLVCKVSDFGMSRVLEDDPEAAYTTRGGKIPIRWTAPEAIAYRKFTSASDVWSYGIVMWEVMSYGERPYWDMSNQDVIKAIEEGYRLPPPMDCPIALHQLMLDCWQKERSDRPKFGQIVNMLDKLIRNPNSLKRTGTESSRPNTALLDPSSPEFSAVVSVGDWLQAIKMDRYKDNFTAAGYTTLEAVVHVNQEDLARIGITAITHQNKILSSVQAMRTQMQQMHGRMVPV

[3] = biological target: Ephrin type-A receptor 4 (Homo sapiens) (UniProt P54764); conditions: at 10 µM
[4] = biological target: Ephrin type-A receptor 5 (Homo sapiens) (UniProt P54756); conditions: at 1 µM
Sequence of Ephrin type-A receptor 5 (Homo sapiens) (P54756 whole entry): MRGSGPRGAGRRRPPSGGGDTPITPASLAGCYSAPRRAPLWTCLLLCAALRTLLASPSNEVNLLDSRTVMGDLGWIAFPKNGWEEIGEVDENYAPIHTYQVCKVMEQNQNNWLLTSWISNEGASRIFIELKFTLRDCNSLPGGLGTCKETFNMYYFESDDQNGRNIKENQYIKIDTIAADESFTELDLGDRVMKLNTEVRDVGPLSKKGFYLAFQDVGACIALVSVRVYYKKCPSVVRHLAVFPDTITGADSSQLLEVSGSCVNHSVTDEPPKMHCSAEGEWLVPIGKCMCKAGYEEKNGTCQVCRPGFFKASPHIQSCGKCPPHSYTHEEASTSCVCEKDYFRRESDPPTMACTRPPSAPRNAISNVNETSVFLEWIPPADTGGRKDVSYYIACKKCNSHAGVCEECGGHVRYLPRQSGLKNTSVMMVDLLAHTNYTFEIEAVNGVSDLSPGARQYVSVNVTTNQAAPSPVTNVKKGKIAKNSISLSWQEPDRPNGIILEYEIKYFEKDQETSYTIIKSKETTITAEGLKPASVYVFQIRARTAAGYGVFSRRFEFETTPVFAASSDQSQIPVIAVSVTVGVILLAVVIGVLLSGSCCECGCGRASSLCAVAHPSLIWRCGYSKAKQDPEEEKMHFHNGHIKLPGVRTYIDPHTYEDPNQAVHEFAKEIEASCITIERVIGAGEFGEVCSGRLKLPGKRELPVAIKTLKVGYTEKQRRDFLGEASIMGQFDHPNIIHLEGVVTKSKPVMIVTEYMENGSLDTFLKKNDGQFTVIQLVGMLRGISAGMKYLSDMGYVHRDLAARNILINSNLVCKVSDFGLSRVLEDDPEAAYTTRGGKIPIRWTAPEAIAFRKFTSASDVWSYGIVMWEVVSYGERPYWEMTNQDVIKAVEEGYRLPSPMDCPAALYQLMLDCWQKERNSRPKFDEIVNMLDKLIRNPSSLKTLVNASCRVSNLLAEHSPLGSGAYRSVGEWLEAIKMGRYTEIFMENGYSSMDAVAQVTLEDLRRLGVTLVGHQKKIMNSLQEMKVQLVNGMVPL

[5] = biological target: Ephrin type-A receptor 5 (Homo sapiens) (UniProt P54756); conditions: at 10 µM
[6] = biological target: Ephrin type-A receptor 7 (Homo sapiens) (UniProt Q15375); conditions: at 1 µM
Sequence of Ephrin type-A receptor 7 (Homo sapiens) (Q15375 28-998 limits assumed): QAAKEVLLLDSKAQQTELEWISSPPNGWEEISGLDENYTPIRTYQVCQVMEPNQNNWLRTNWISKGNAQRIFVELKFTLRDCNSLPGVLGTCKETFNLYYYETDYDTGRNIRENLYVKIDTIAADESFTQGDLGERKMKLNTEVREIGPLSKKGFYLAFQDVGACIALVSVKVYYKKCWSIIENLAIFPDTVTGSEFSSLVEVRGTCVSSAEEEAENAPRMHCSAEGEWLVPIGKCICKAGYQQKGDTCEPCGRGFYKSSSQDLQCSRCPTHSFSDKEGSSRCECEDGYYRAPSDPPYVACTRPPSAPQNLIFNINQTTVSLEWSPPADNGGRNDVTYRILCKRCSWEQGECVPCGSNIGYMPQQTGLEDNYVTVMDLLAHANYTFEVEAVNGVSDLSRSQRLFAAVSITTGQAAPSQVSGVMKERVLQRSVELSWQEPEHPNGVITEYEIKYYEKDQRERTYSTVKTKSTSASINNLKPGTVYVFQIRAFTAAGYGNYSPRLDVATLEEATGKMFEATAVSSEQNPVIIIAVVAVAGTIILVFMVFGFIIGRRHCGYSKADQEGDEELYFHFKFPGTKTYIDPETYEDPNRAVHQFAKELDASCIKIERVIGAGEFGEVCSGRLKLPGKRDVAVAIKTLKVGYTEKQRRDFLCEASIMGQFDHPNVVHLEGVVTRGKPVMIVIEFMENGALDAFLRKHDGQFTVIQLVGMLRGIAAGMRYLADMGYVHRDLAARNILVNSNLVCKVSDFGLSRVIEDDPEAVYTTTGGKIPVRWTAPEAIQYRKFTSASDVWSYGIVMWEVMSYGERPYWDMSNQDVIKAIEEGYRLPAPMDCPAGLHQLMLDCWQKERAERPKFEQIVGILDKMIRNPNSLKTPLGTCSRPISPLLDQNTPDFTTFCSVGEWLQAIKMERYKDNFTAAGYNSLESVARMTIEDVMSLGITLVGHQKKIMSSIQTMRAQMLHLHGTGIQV

[7] = biological target: Ephrin type-A receptor 7 (Homo sapiens) (UniProt Q15375); conditions: at 10 µM
[8] = biological target: T2, Ephrin type-A receptor 8 (Homo sapiens) (UniProt P29322); conditions: at 1 µM
T2 sequence (whole entry): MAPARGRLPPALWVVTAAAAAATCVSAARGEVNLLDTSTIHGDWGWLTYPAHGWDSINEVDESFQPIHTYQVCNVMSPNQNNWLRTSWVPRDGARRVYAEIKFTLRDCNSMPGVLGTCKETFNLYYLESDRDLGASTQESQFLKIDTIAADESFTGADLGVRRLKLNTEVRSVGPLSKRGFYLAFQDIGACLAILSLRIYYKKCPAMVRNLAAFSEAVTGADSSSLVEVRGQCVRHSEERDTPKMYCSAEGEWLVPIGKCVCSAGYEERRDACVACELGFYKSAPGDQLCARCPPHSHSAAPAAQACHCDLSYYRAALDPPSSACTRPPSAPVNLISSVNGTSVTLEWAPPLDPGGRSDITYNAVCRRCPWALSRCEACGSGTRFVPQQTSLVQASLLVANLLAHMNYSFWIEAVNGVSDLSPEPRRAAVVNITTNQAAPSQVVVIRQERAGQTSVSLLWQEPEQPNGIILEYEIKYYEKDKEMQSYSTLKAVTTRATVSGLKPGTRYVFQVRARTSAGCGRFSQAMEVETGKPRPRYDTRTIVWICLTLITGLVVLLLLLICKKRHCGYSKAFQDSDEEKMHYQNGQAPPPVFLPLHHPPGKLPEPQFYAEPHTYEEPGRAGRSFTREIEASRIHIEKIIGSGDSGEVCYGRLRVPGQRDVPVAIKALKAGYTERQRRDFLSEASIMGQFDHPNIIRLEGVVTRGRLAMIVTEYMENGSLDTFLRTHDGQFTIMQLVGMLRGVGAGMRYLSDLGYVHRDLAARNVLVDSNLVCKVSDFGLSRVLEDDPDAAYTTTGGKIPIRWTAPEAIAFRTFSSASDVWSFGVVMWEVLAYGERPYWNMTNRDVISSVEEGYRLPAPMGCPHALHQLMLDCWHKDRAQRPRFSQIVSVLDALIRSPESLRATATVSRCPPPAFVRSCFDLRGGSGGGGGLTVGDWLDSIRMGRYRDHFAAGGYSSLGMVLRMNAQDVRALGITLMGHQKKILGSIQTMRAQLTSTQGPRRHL

[9] = biological target: T2, Ephrin type-A receptor 8 (Homo sapiens); conditions: at 10 µM
[10] = biological target: T3, Ephrin type-B receptor 1 (Homo sapiens) (UniProt P54762); conditions: at 1 µM
T3 sequence (whole entry): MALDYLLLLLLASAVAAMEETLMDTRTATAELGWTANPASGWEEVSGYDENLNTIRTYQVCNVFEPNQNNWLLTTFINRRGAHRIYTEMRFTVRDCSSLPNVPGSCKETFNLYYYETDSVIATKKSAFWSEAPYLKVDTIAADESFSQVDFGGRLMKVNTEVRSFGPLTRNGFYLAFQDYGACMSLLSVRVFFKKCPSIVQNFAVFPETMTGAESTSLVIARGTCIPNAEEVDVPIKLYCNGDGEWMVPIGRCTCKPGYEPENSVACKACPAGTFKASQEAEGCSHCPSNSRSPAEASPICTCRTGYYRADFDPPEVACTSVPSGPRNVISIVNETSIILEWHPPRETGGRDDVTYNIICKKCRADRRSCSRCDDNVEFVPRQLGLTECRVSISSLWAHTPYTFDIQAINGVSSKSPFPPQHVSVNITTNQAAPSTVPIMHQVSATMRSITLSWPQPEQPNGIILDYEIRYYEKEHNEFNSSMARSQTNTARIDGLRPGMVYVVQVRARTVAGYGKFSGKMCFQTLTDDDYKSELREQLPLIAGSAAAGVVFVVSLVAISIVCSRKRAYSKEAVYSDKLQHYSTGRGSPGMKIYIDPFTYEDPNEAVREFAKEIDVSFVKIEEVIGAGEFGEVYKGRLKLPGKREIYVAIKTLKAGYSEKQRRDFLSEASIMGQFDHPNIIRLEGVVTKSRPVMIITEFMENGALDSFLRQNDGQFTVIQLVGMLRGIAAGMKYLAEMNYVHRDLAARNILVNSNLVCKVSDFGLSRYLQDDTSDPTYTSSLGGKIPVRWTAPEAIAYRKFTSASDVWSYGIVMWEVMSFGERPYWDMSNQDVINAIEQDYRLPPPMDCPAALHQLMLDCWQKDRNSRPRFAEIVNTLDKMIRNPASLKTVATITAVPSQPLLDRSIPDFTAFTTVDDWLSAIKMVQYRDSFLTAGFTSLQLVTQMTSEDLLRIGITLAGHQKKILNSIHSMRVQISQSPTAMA

[11] = biological target: T3, Ephrin type-B receptor 1 (Homo sapiens); conditions: at 10 µM
[12] = biological target: T4, Ephrin type-B receptor 3 (Homo sapiens) (UniProt P54753); conditions: at 1 µM
T4 sequence (whole entry): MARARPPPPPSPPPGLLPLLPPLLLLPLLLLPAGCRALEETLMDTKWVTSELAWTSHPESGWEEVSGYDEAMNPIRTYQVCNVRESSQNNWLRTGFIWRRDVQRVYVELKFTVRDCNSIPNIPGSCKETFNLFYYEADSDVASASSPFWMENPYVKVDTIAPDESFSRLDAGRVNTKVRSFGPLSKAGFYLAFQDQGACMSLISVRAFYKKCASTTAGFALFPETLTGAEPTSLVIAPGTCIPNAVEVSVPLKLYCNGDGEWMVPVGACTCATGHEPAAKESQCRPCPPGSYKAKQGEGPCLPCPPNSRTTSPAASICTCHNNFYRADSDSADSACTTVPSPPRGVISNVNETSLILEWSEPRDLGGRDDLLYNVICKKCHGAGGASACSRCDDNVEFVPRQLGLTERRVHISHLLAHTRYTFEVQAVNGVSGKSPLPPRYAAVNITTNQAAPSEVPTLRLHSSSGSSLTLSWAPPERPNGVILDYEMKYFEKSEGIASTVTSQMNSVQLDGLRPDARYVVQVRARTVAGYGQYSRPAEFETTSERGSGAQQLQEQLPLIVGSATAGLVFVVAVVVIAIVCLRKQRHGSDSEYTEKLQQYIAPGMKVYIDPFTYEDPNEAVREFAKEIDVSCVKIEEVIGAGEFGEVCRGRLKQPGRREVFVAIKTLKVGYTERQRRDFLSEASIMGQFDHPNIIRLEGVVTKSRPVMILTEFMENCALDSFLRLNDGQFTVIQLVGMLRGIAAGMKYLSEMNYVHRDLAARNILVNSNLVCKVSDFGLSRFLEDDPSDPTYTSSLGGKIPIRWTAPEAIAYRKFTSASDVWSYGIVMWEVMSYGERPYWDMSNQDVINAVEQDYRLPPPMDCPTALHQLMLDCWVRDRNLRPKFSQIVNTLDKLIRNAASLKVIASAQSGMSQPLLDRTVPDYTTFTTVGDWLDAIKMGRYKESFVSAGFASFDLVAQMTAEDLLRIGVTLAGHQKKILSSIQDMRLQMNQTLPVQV

[13] = biological target: T4, Ephrin type-B receptor 3 (Homo sapiens); conditions: at 10 µM
[14] = biological target: T5, Ephrin type-B receptor 4 (Homo sapiens) (UniProt P54760); conditions: at 1 µM
T5 sequence (whole entry): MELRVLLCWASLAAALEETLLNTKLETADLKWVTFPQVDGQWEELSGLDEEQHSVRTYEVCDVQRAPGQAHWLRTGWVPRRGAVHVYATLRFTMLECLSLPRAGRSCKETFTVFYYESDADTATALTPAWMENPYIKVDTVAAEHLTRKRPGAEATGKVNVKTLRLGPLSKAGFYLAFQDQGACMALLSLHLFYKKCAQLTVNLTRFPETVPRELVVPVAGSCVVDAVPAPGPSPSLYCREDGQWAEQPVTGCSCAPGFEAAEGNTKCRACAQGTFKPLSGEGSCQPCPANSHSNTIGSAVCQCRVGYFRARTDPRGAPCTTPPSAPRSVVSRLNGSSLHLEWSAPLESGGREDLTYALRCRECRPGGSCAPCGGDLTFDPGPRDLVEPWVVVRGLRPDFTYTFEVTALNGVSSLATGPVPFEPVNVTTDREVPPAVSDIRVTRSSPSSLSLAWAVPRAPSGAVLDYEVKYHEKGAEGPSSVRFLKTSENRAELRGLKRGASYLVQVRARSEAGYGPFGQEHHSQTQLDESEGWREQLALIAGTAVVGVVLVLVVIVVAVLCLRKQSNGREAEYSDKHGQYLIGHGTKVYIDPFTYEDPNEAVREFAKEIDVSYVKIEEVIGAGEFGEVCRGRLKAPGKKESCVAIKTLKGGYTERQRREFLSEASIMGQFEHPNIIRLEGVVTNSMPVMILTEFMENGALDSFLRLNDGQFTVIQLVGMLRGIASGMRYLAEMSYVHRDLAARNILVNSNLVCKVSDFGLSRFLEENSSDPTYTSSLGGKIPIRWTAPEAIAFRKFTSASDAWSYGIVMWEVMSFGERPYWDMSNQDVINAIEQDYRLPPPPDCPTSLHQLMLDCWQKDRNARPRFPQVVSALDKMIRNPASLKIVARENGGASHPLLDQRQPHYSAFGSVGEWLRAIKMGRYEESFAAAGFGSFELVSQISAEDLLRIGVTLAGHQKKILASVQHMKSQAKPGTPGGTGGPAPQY

[15] = biological target: T5, Ephrin type-B receptor 4 (Homo sapiens); conditions: at 10 µM
[16] = biological target: Receptor tyrosine-protein kinase erbB-4 (Homo sapiens) (UniProt Q15303); conditions: at 1 µM
Sequence of Receptor tyrosine-protein kinase erbB-4 (Homo sapiens) (Q15303 whole entry): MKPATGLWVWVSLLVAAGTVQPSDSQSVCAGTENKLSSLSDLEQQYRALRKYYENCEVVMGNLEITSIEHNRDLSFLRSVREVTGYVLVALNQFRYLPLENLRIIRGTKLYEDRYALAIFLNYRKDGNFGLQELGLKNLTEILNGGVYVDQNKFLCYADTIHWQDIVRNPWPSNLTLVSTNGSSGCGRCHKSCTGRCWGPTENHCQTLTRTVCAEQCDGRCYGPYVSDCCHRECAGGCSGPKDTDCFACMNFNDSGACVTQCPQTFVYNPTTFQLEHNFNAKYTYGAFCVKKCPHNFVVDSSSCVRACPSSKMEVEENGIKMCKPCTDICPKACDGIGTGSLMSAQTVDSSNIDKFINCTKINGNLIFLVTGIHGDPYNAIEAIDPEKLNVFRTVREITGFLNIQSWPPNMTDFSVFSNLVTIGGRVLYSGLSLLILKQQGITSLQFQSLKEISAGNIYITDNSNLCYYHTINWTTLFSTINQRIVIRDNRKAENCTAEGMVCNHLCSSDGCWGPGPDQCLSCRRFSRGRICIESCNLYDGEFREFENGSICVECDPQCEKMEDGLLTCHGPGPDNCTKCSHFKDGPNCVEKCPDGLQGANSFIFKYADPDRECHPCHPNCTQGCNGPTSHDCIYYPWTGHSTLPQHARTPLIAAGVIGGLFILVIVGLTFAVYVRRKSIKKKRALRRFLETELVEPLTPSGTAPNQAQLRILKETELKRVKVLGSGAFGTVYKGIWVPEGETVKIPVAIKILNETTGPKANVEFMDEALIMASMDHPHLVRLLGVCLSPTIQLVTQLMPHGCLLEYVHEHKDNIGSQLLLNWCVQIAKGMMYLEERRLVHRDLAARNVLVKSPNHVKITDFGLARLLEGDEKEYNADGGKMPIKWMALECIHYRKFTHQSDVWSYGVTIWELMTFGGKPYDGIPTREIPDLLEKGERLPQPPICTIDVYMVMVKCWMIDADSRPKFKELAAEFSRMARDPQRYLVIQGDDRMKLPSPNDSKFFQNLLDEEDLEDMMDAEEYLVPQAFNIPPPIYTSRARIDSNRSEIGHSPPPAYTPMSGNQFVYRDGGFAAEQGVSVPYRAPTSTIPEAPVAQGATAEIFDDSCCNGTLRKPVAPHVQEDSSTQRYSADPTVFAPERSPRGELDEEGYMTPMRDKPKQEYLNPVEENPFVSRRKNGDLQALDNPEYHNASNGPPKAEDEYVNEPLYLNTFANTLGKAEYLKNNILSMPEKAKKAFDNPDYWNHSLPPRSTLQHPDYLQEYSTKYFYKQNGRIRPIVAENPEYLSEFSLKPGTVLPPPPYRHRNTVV

[17] = biological target: Receptor tyrosine-protein kinase erbB-4 (Homo sapiens) (UniProt Q15303); conditions: at 10 µM
[18] = biological target: Focal adhesion kinase 1 (Homo sapiens) (UniProt Q05397); conditions: at 1 µM

O=c1c2ccccc2[nH]c(=S)n1CCN1CCC(=C(c2ccc(F)cc2)c2ccc(F)cc2)CC1
residual activity [1]: 96%
residual activity [2]: 112%
residual activity [3]: 100%
residual activity [4]: 110%
residual activity [5]: 92%
residual activity [6]: 106%
residual activity [7]: 92%
residual activity [8]: 115%
residual activity [9]: 111%
residual activity [10]: 90%
residual activity [11]: 90%
residual activity [12]: 112% (inactive)
residual activity [13]: 107%
residual activity [14]: 99%
residual activity [15]: 121%
residual activity [16]: 102%
residual activity [17]: 66%
residual activity [18]: 135%

Source: ChEMBL document CHEMBL2218924, “A broad activity screen in support of a chemogenomic map for kinase signalling research and drug discovery” (Biochem J, 2013)
